Consider 13 molecules from PubChem BioAssay.

The source made the active and inactive calls.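 The calls were made as follows, unless noted: active = inhibition of the reporter signal at or above 50%; inactive = inhibition below 50%.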

Assay [1] is described as follows: inhibitors of TNFa-induced NFkB p65 translocation, primary screen, imaging, HUVEC, MLSMR starter and 10KST1 sets (AID 438;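 active = inhibition above 20% together with a positive visual image hit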;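 also: compound added about 3h40 before a 20 min TNFalpha stimulation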;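 as to inhibition: signal is the nuclear over cytoplasmic p65 intensity ratio per well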). To be noted: HUVEC TNFa-induced p65 nuclear translocation; cell count: measured here: nuclei count (cytotoxicity indicator), at 2.08 µM; inhibition: at 2 µM, stronger effect = higher value, 0% TNFa-plus-vehicle, 100% no-TNFa wells.
Assay [2] in a line: inhibitors of mutant huntingtin aggregation, primary screen, imaging, exon1htt(103Q)mCFP cells, high-content imaging (AID 483;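 active = visual image review flags a hit and inhibition of aggregation exceeds 20%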;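 also: compound exposure lasted 3 days before fixation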;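 as to nuclei count: percent of the per-plate median nuclei count of sample wells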). To be noted: exon1htt(103Q)mCFP cell line, aggregate imaging, at 2 µM; inhibition of aggregation: stronger effect = higher value; nuclei count: measured here: cell count, toxicity.
Assay [3] can be described thus: inhibitors of E-selectin induction by TNFa, primary screen, imaging, HUVEC, immunofluorescence, MLSMR starter and 10KST1 sets (AID 487;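 active = visually confirmed hit in the image check and inhibition above 20%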;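 as to inhibition: signal is fraction of cell area covered by stained E-selectin grains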;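 as to nuclei count: 100% = median nuclei count of all wells on the same plate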). To be noted: HUVEC TNFalpha-induced E-selectin immunofluorescence imaging, at 2 µM; inhibition: stronger effect = higher value; nuclei count: measured here: cell number, toxicity.
Assay [4] has as its target Voltage-gated potassium channel subunit beta-2 (Rattus norvegicus) (UniProt P62483). The assay is described as follows: KvBeta enzyme negative modulators, primary screen, biochemical, NADPH fluorescence (AID 622;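 active = fluorescence slope higher than the sample average by over 3 SD, cut at about -0.22 in these data, passing the limit was not always enough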;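 also: slope of raw intensity against log time taken from 70 to 1610 s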). Particulars: recombinant KvBeta, 4-cyanobenzaldehyde reduction, at 10 µM, stronger effect = higher value.
The target is the same in assay [5]. The experiment in a line: KvBeta positive modulators, primary screen, biochemical, NADPH fluorescence (AID 623;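 active = NADPH fluorescence slope more negative than the mean of all samples by about 3 SD, 99.7% confidence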;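 also: fluorescence intensity change per second fitted from 20 to 320 s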). To be noted: Recombinant KvBeta, NADPH fluorescence decrease slope, 10 min; at 10 µM; stronger effect = lower value.
Assay [6] concerns the target Alpha-2C adrenergic receptor (Homo sapiens) (UniProt P18825). The experiment in a line: modulators of alpha2C/GIRK thallium flux, primary screen, cell-based, HEK293 alpha2C/GIRK1/2 (AID 624;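 active = fluorescence slope after compound addition differing from the mean of all screened samples at 99.7% confidence, in either direction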;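 also: slope of fluorescence ratio to pre-addition baseline per second over 15 to 24 s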). To be noted: thallium flux BTC fluorescence, at 10 µM, actives lie on both sides.
A short description of assay [7]: inhibitors of Sendai virus-induced IRF3 signaling, primary screen, TLR/RLR signaling modifier project, cell-based, Sendai virus stimulus, luciferase, 10K MLSCN set (AID 602276;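 active = inhibition at or above 50% at 10 µM; inactive = inhibition below 50%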;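 also: firefly luciferase from ISG56 promoter only with Renilla not read in this screen; 0% = Sendai virus plus DMSO and 100% = medium plus DMSO without virus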). Particulars: HEK293 RL24 IRF3 luciferase reporter, at 10 µM, stronger effect = higher value. A general note: Reporter assays use an easily measured gene product as a stand-in for the process of interest.

A short description of assay [8]: inhibitors of poly I:C-induced TLR3 signaling, primary screen, cell-based, poly I:C stimulus, luciferase, 10K MLSCN set (AID 602277). Particulars: HEK293-TLR3 RL24 IRF3 luciferase reporter, at 10 µM, stronger effect = higher value.

Chain of Voltage-gated potassium channel subunit beta-2 (Rattus norvegicus) (P62483 whole entry, looked up): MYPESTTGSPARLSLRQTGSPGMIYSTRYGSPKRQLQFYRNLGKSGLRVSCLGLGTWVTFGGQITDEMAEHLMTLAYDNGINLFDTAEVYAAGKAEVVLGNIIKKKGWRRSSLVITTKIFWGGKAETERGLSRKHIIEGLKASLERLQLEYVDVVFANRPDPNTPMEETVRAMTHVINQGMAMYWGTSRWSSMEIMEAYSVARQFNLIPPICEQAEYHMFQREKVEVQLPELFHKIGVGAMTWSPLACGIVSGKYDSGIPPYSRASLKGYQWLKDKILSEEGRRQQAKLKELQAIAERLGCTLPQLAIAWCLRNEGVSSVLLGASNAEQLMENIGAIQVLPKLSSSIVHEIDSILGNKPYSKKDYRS
Chain of Alpha-2C adrenergic receptor (Homo sapiens) (P18825 whole entry, looked up): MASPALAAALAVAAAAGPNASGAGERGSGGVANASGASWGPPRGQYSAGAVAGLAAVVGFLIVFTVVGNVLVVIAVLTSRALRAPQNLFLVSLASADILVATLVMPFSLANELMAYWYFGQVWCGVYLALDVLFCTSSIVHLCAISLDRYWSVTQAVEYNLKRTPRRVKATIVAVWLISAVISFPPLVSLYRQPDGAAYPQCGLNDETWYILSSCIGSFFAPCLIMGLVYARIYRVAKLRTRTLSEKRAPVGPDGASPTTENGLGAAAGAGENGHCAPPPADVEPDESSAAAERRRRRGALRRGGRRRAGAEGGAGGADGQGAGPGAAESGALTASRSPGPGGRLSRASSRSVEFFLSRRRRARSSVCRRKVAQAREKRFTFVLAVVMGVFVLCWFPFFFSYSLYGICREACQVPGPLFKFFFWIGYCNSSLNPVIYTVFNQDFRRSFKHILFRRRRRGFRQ

Regarding `COc1cccc(NC(=O)CSc2nnc(-c3cc(-c4ccccn4)nc4ccccc34)o2)c1`, the cell count in assay [1] is 578. The inhibition was -14.5% (inactive) in assay [1], -102% (inactive) in assay [3], 1.87% (inactive) in assay [7] and 0.453% (inactive) in assay [8]. Besides, in assay [2], the inhibition of aggregation is -14.5% (inactive). Moreover, the nuclei count in assay [2] was found to be 112%; in assay [3] it was 141%. For the same molecule, the fluorescence slope in assay [4] was -0.57 (inactive). The NADPH fluorescence slope in assay [5] is -2e-06 (inactive). In addition, in assay [6], the slope is 0.00553 (inactive).

Consider `CCc1nnc(NC(=O)CSc2nnc(CSc3nc(C)cc(C)n3)n2CC)s1`, for which the cell count in assay [1] was 424. Besides, the inhibition is -5% (inactive) in assay [1], -40.7% (inactive) in assay [3], -5.81% (inactive) in assay [7] and -12.1% (inactive) in assay [8]. In addition, the inhibition of aggregation in assay [2] is -13.6% (inactive). Also, the nuclei count in assay [2] worked out at 128%; in assay [3], 129%. In addition, the fluorescence slope in assay [4] is -0.37 (inactive). For the same molecule, the NADPH fluorescence slope in assay [5] was 8.3e-06 (inactive). In addition, the slope in assay [6] is 0.00824 (inactive).

In the case of `COc1cccc(C2CC(c3ccc(F)cc3)Nc3nc(N)nn32)c1` (stereo not drawn), in assay [1], the cell count was found to be 605. Further, the inhibition in assay [1] is -6.5% (inactive); in assay [3] it was -6.1% (inactive); in assay [7], -17.7% (inactive); in assay [8] it was 16.2% (inactive). Also, the inhibition of aggregation in assay [2] is 1.4% (inactive). Further, the nuclei count came out at 105% in assay [2] and 117% in assay [3]. The fluorescence slope in assay [4] is -0.501 (inactive). Besides, the NADPH fluorescence slope in assay [5] was 2.1e-05 (inactive). Besides, the slope in assay [6] is 0.00747 (inactive).

In the case of `COCCN(C(=O)c1csnn1)C(C(=O)NC1CCCCC1)c1cccs1` (stereo not drawn), the cell count in assay [1] was 370. Besides, the inhibition is 5% (inactive) in assay [1], -52.1% (inactive) in assay [3], 10.7% (inactive) in assay [7] and 23.1% (inactive) in assay [8]. In addition, the inhibition of aggregation in assay [2] is -6.3% (inactive). In addition, the results for the nuclei count in assay [2] and in assay [3] were 107% and 95.8%, respectively. The fluorescence slope in assay [4] is -0.335 (inactive). The NADPH fluorescence slope in assay [5] was 5.1e-05 (inactive). Also, the slope in assay [6] is 0.00648 (inactive).

For the molecule `COc1ccc(C2C3=C(OC(C)=O)c4ccccc4C3=Nc3c2c(=O)n(C)c(=O)n3C)cc1` (stereo not drawn), the cell count in assay [1] is 657. For the same molecule, the inhibition was 0.2% (inactive) in assay [1], -72.4% (inactive) in assay [3], 12.9% (inactive) in assay [7] and 12.4% (inactive) in assay [8]. Moreover, the inhibition of aggregation in assay [2] was -0.9% (inactive). Besides, the nuclei count in assay [2] came out at 103%; in assay [3] it was 116%. In addition, the fluorescence slope in assay [4] was -0.41 (inactive). The NADPH fluorescence slope in assay [5] was -3.9e-05 (inactive). For the same molecule, the slope in assay [6] is 0.00537 (inactive).

In the case of `O=C1c2ccccc2C(=O)N1C/C=C/CN1C(=O)c2ccccc2C1=O`, in assay [1], the cell count was 480. Moreover, the inhibition was 7.4% (inactive) in assay [1], -12.9% (inactive) in assay [3], 23.3% (inactive) in assay [7] and 18.7% (inactive) in assay [8]. In addition, in assay [2], the inhibition of aggregation was 0.3% (inactive). Moreover, the nuclei count in assay [2] stood at 107%; in assay [3], 113%. Also, the fluorescence slope in assay [4] is -0.331 (inactive). For the same molecule, the NADPH fluorescence slope in assay [5] is -1.5e-05 (inactive). In assay [6], the slope is 0.007 (inactive).

Consider `Cc1cc(-n2c(C)cc(C(=O)CSc3nc4ccccc4c(=O)n3Cc3ccco3)c2C)no1`, for which, in assay [1], the cell count was 288. Besides, the inhibition was -8.6% (inactive) in assay [1], -104% (inactive) in assay [3], 8.08% (inactive) in assay [7] and -48.8% (inactive) in assay [8]. For the same molecule, the inhibition of aggregation in assay [2] is 8.4% (inactive). Also, the figures for the nuclei count in assay [2] and in assay [3] were 95% and 96.6%, respectively. For the same molecule, in assay [4], the fluorescence slope was -0.441 (inactive). Moreover, the NADPH fluorescence slope in assay [5] is -2e-05 (inactive). For the same molecule, the slope in assay [6] is 0.00698 (inactive).

On to `O=C(O)CN1C(=O)CNC1=O`, for which the cell count in assay [1] was determined as 249. The inhibition is 8.5% (inactive) in assay [1], -66.2% (inactive) in assay [3], 3.07% (inactive) in assay [7] and 24% (inactive) in assay [8]. In assay [2], the inhibition of aggregation was -1.9% (inactive). Also, the nuclei count in assay [2] is 60.7%; in assay [3], 119%. Moreover, in assay [4], the fluorescence slope is -0.519 (inactive). Moreover, in assay [5], the NADPH fluorescence slope was 9.8e-06 (inactive). Also, the slope in assay [6] was 0.00529 (inactive).

For `CCCS(=O)(=O)N1CCCC(C(=O)NC2CCCC(C)C2C)C1` (stereo not drawn), the cell count in assay [1] was 357. Further, the inhibition in assay [1] is -0.5% (inactive); in assay [3] it was -13.1% (inactive); in assay [7] it was 9.58% (inactive); in assay [8], -2.45% (inactive). Also, in assay [2], the inhibition of aggregation is 7.4% (inactive). Further, the values for the nuclei count in assay [2] and in assay [3] were 92.6% and 105%, respectively. The fluorescence slope in assay [4] is -0.551 (inactive). The NADPH fluorescence slope in assay [5] was 2.2e-05 (inactive). Further, the slope in assay [6] is 0.00599 (inactive).

Consider `Cn1cnc(S(=O)(=O)Nc2ccc(C(F)(F)F)cc2)c1`, for which the cell count in assay [1] turned out to be 480. Also, the inhibition is 2.2% (inactive) in assay [1], 14.3% (inactive) in assay [3], 2.5% (inactive) in assay [7] and 18% (inactive) in assay [8]. Besides, the inhibition of aggregation in assay [2] is -3.4% (inactive). Also, the results for the nuclei count in assay [2] and in assay [3] were 117% and 103%, respectively. Moreover, in assay [4], the fluorescence slope is -0.357 (inactive). Moreover, the NADPH fluorescence slope in assay [5] is -6.4e-05 (inactive). In addition, in assay [6], the slope was 0.00601 (inactive).

Turning to `CC1CCN(C(=O)CSc2nc3ccccc3[nH]2)CC1`, in assay [1], the cell count came out at 761. Further, the inhibition in assay [1] was 0.5% (inactive); in assay [3], 75.2% (active); in assay [7] it was -38.7% (inactive); in assay [8], -116% (inactive). Further, the inhibition of aggregation in assay [2] is 1.8% (inactive). Further, the nuclei count in assay [2] came to 110%; in assay [3], 88.9%. Also, the fluorescence slope in assay [4] was -0.359 (inactive). For the same molecule, in assay [5], the NADPH fluorescence slope is -9.6e-06 (inactive). In assay [6], the slope was 0.00679 (inactive).

As to `C/C(=N\O)C(=O)C(CN1CCCCC1)CN1CCCCC1`, in assay [1], the cell count was 386. For the same molecule, the inhibition in assay [1] is 0.5% (inactive); in assay [3], -144% (inactive); in assay [7] it was -5.16% (inactive); in assay [8], 25.3% (inactive). Also, in assay [2], the inhibition of aggregation is -0.1% (inactive). Besides, the nuclei count in assay [2] is 89.2%; in assay [3] it was 98.1%. Further, the fluorescence slope in assay [4] is -0.437 (inactive). In addition, the NADPH fluorescence slope in assay [5] is 1.9e-05 (inactive). Moreover, the slope in assay [6] was 0.00389 (inactive).

For `CCOc1ccc(N(CC(=O)NCc2ccco2)S(=O)(=O)c2ccc(OC)c(OC)c2)cc1`, the cell count in assay [1] was 429. Further, the inhibition in assay [1] was 3.5% (inactive); in assay [3], -45.5% (inactive); in assay [7], 3.08% (inactive); in assay [8], 30.5% (inactive). The inhibition of aggregation in assay [2] was -2.6% (inactive). Besides, the nuclei count in assay [2] and in assay [3] was 110% each time. The fluorescence slope in assay [4] was -0.409 (inactive). Also, the NADPH fluorescence slope in assay [5] is 4.2e-05 (inactive). Moreover, the slope in assay [6] was 0.0072 (inactive).

As usually defined, the inhibition is the drop in the measured response relative to a control, in per cent.
